Test results published in PubChem BioAssay (Tox21).
The source made the active and inactive calls. Calls come from the whole dose curve; as a rule, active = well fitted cell-killing curve with a large enough effect in the repeat runs; inconclusive = weak or mixed curves, or effect the other way; inactive = flat fitted curve, though single readings scatter.

assay: qHTS assay to identify small molecule HDAC inhibitors - cell viability counter screen (AID 1259365); conditions: HCT-116 viability, CellTiter-Glo ATP luminescence, 2 h; series mostly up to 92.4 µM; note: nearly all actives have a fitted effect of over 50% in size
Source text: U.S. Tox21 Program National Center for Advancing Translational Sciences [NCATS] NIH Chemical Genomics Center [NCGC] U.S. Environmental Protection Agency [EPA] National Institutes of Environmental Health Sciences [NIEHS] National Toxicology Program [NTP] U.S. Food and Drug Administration [FDA] Tox21 Assay Overview: Histone deacetylases (HDACs) are a group of epigenetic enzymes that regulate gene expression by histone deacetylation. HDACs are capable of introducing epigenetic modifications and such aberrations contribute to the onset and progression of several human diseases, thus making HDACs a popular therapeutic target. For identifying endogenous class I/II HDAC inhibitors a homogenous, luminogenic HDAC I/II cell based assay was used to measure the relative activity of class I and II HDACs from cells. Wild type HCT-116 cells were used to screen Tox21 compound libraries for identifying class I/II HDAC inhibitors.
Tox21 Assay Protocol Summary: HCT-116 cells were dispensed at 1,500 per well in 5uL of culture medium into white solid bottom 1536-well plates (Greiner Bio-One, Monroe, NC) using a Multidrop Combi (Thermo Scientific, Waltham, MA) dispenser. The assay plates were incubated at 37 C and 5% CO2 for an overnight, and then 23nL of compounds dissolved in DMSO and positive control were transferred using a Pintool station (Wako, San Diego, CA). The assay plates were incubated at 37C and 5% CO2 for 2hr. After compound treatment, 4uL of CellTiter-Glo reagent (Promega Corporation, Madison, WI) was added to each well of the assay plates using Flying Reagent Dispenser (FRD, Aurora Discovery, San Diego, CA) and incubated the assay plates at room temperature for 30min. The luminescence signal was quantified using a ViewLux plate reader (Perkin Elmer, Shelton, CT).

Compound	outcome
O=C1OC(=O)C2C1C1(Cl)C(Cl)=C(Cl)C2(Cl)C1(Cl)Cl (stereo not given)	inactive
COCC(=O)N(c1c(C)cccc1C)N1CCOC1=O	inactive
Cc1ncc(CNC(=O)N(CCCl)N=O)c(N)n1	inactive
OC(Cn1cncn1)(c1ccc(F)cc1)c1ccccc1F (stereo not given)	inactive
COc1ccc(C(=O)N2CCCC2=O)cc1	inactive
CCC(C)(C)c1cc(-n2nc3ccccc3n2)c(O)c(C(C)(C)CC)c1	inactive
CCCCOP(=O)(O)OCCCC	inactive
CCCSC(=O)N(CCC)CCC	inactive
O=C(Nc1ccccc1)N(Cc1ccc(Cl)cc1)C1CCCC1	inactive
COP(N)(=S)Oc1ccccc1C(=O)OC(C)C (stereo not given)	inactive
CC1CCC(=O)O1 (stereo not given)	inactive
CC(CC(C#N)(c1ccccc1)c1ccccc1)N(C)C (stereo not given)	inactive
CC(N)=S	inactive
COC(=O)C1=CCCN(C)C1	inactive
C=C(C)CN(CC)c1c([N+](=O)[O-])cc(C(F)(F)F)cc1[N+](=O)[O-]	inactive
CNC(=O)O/N=C(\C)SC	inactive
Cc1ncc2n1-c1ccc(Cl)cc1C(c1ccccc1F)=NC2	inactive
ClC(Cl)(Cl)C(Cl)(Cl)Cl	inactive
CSc1nc(N=[N+]=[N-])nc(NC(C)C)n1	inactive
O=P(O)(Oc1ccccc1)Oc1ccccc1	inactive

Compound	outcome
COc1cc(C[C@@H](C)N)c(OC)cc1C	inactive
CC(Cl)(Cl)[N+](=O)[O-]	inactive
N#CC(Cl)(Cl)Cl	inactive
OCCBr	inactive
CN1C[C@@H](NS(=O)(=O)N(C)C)C[C@@H]2c3cccc4c3c(cn4C)C[C@H]21	inactive
O=C(O)C(Br)CBr (stereo not given)	inactive
C[N+](=O)[O-]	inactive
COP(=S)(OC)Oc1c(Cl)cc(C)cc1Cl	inactive
CCC#N	inactive
CC(Oc1ccc(Oc2ncc(C(F)(F)F)cc2Cl)cc1)C(=O)O (stereo not given)	inactive
CSc1ccc(C(=O)C(C)(C)N2CCOCC2)cc1	inactive
CCCCOC(=O)[C@@H](C)Oc1ccc(Oc2ccc(C#N)cc2F)cc1	inactive
CCCSP(=S)(OCC)Oc1ccc(Cl)cc1Cl (stereo not given)	inactive
CCOP(=S)(OCC)SCSc1ccc(Cl)cc1	inactive
c1cc[c]([Hg][c]2ccccc2)cc1	inactive
CC(C)(C)OC(=O)c1ncn2c1[C@@H]1CCCN1C(=O)c1c(Br)cccc1-2	inactive
CNC(=O)N(C)c1nc2ccccc2s1	inactive
CC(=O)C(Cl)Cl	inactive
CCCSC(=O)Cl	inactive
C#CCN1C(=O)COc2cc(F)c(N3C(=O)C4=C(CCCC4)C3=O)cc21	inactive
